Hits are enriched below; roughly 12% of the tested compounds scored in any of these assays.
KCC2 mod = modulates chloride dependent transport by human KCC2; KCC2 cells, thallium flux FluoZin-2 fluorescence; B-score of Tl+ flux slope (higher = more flux/activation; lower = inhibition) at 10 µM; 190,000 tested, 2.2% active; AID 1456;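 active means thallium flux slope and its plate-corrected score both differing from the plate sample mean at a set confidence after two filtering rounds, in either direction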;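 further: slope of fluorescence scaled to starting intensity during 10 to 20 s after thallium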
Ins promoter up = MIN6 insulin promoter up-regulation. MIN6 insulin promoter-GFP reporter, high-content imaging; stronger effect = higher value. z-score at 5 µM. 190,000 tested, 0.3% active;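 active means z-score above 3 at 5 µM with at least 500 cells counted in the well; inconclusive means wells under 500 cells, flagged as cytotoxic or low count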
ROMK mod = modulators of human ROMK potassium channel | 130,000 tested, 2% active | AID 1918 | P48048 | B-score at 10 µM | Tet-inducible ROMK, thallium flux fluorescence; actives lie on both sides;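 active means signal ratio slope over the read window, or its plate-corrected B-score, at least 3 SD from the plate mean, either direction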;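 further: B-score of the F/F0 ratio slope over 7 to 12 s after thallium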
Target sequence (P48048 whole entry, looked up): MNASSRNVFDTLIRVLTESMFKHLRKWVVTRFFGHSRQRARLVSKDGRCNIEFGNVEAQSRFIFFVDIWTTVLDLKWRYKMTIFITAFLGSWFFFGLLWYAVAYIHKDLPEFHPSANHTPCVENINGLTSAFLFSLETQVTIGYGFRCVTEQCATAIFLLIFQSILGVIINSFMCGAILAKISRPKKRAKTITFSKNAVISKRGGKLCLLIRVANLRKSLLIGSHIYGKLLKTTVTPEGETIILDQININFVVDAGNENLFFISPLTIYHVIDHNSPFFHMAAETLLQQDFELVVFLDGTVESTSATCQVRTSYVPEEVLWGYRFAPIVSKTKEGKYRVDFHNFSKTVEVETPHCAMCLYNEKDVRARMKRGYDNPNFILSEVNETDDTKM
WT yeast gro inh = growth inhibition of WT yeast, mitochondrial fusion screen | mitochondrial fusion phenotypic screen, WT strain | inhibition, % at 10 µM | 190,000 tested, 2.1% active | AID 1362; in the data active means inhibition above about 58%; tested in S. cerevisiae
Lmaj promast = inhibitors of Leishmania major promastigote growth; inhibition, % at 10 µM; AID 1063; 200,000 tested, 9% active; Leishmania major promastigotes, resazurin fluorescence viability; in the data active means inhibition above about 50%;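 further: promastigotes grown with compound for 44 hours at 28 °C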
INS promoter inh = TRM-6 insulin promoter activity inhibition | inhibition, % at 2 µM | TRM-6 cells (human fetal islet line), insulin promoter-eGFP reporter, imaging; reporter expression induced with tamoxifen | 130,000 tested, 0.9% active | AID 1273;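 active means inhibition above the mean plus 3 SD, with well images judged a real hit on visual review, cut at about 60% in these data, passing the limit was not always enough; inconclusive means inhibition over the cutoff but images rejected on review; inactive means inhibition not above the cutoff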
KCC2 sec1 = KCC2 (human) modulation, secondary assay. shares compounds with KCC2 mod. HEK293-KCC2, thallium flux, FluoZin2 fluorescence; stronger effect = higher value. normalised thallium flux (F/F0 slope) at 10 µM. 3,700 tested, 15% active. AID 1713;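 active means thallium flux slope above the same plate's solvent-only control mean plus 3 SD; inconclusive means the two replicate wells disagree; inactive means no significant difference from solvent-only control wells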
KCC2 bumet counter = bumetanide-insensitive thallium flux in KCC2 cells with ouabain, counter-screen. HEK293-KCC2 + bumetanide/ouabain, thallium flux FluoZin2; stronger effect = higher value. shares compounds with KCC2 mod. 3,700 tested, 49% active. normalized thallium flux at 10 µM;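 active means thallium entry rate above the same plate's blocked-transporter control wells by more than 3 SD; inconclusive means the two repeat wells disagree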;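 further: raw slope of fluorescence over initial fluorescence between 10 and 20 s after thallium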
KCC2 sec2 = KCC2 (human) modulation, second secondary assay | shares compounds with KCC2 mod | HEK293-KCC2, thallium flux FluoZin2 fluorescence; actives lie on both sides; F/F0 rise rate, 10–20 s post-thallium | normalized thallium flux at 10 µM | 3,700 tested, 23% active | AID 1715;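 active means thallium flux slope more than 3 SD above or below the plate's solvent-only control mean, mostly below; inconclusive means the two repeat wells disagreed; inactive means no significant shift from solvent-only controls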;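 further: raw slope with 0.1% DMSO as baseline and bumetanide as block control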
HEK counter1 = acts in parental HEK cells, KCC2 counter-screen; shares compounds with KCC2 mod; HEK293 parental cells, thallium flux FluoZin2, ouabain; baseline-ratio fluorescence slope, 10–20 s after thallium; thallium flux rate (normalised fluorescence) at 10 µM; 3,700 tested, 46% active;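 active means thallium flux rate significantly above the same plate's solvent-only control wells, beyond their mean plus 3 SD; inconclusive means the two replicate wells gave conflicting results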
KCC2 retest ouab = KCC2 (human) modulation, ouabain retest; shares compounds with KCC2 mod; HEK293-KCC2, thallium flux FluoZin2 fluorescence; bidirectional: low = inhibitor, high = activator; raw Tl+ flux slope (below DMSO = inhibition, above = activation) at 10 µM; 3,700 tested, 48% active; AID 1717;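 active means thallium flux slope beyond 3 SD from same-plate DMSO control mean in most replicates, usually higher, sometimes lower; inconclusive means repeat tests gave conflicting results; inactive means no significant difference from controls in most replicates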;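 further: slope of initial-normalized fluorescence between seconds 10 and 20 after thallium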
HEK293 Tl flux2 = parental HEK flux effect, counter-screen 2; shares compounds with KCC2 mod; HEK293 parental, thallium flux FluoZin-2 fluorescence slope; thallium flux slope at 10 µM; 3,700 tested, 33% active; AID 1718;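 active means thallium flux slope above the same plate's solvent-control mean plus 3 SD in both duplicate wells; inconclusive means duplicate wells that disagreed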;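 further: run without ouabain in cells lacking the KCC2 cotransporter; slope of fluorescence scaled to its starting value between 10 and 20 s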
An asterisk follows results filed as active; ? = inconclusive; / = no result shown.

SMILES | KCC2 mod | Ins promoter up | ROMK mod | WT yeast gro inh | Lmaj promast | INS promoter inh | KCC2 sec1 | KCC2 bumet counter | KCC2 sec2 | HEK counter1 | KCC2 retest ouab | HEK293 Tl flux2
CC(C)=CCCC(C)CN1CCC(O)CC1 (stereo not given) | 0.84 | -0.09 | / | 17 | 13 | 24 | / | / | / | / | / | /
O=C(Nc1ccc2oc(-c3ccccc3)nc2c1)c1cccs1 | -0.8 | / | / | 2 | -4 | 7 | / | / | / | / | / | /
CC1CC(C)CN(S(=O)(=O)c2ccccc2[N+](=O)[O-])C1 (stereo not given) | 1.4 | -0.24 | 0.11 | -6 | 5 | 16 | / | / | / | / | / | /
COc1ccc(NC(=S)NCCc2c[nH]c3ccccc23)c(OC)c1 | -1.3 | -0.76 | -0.08 | 2 | 28 | -14 | / | / | / | / | / | /
O=C(CN1C(=O)NC(Cc2ccccc2)C1=O)NC(=O)NC1CCCCC1 (stereo not given) | -4.6* | 0.21 | / | 20 | -4 | / | 0.018 | 0.004 | ? | 0.008 | 0.015* | 0.01
Cc1ccc2c3c1C1(C(=O)N3C(C)(C)CC2C)C(C#N)=C(N)Oc2cc(O)ccc21 (stereo not given) | -0.43 | 0.51 | -1.3 | 1 | 49 | -74 | / | / | / | / | / | /
CCCCCNC1=CC(=O)CC(c2ccccc2)C1 (stereo not given) | 0.38 | / | / | 41 | 13 | 26 | / | / | / | / | / | /
O=C(CCCSc1nc2sc3c(c2c(=O)[nH]1)CCC3)NCCCO | / | 0.25 | 0.26 | 6 | -3 | / | / | / | / | / | / | /
O=C(NCc1ccco1)c1ccc(Cl)c(S(=O)(=O)Nc2ccccc2)c1 | / | -0.28 | 0.046 | -3 | 9 | / | / | / | / | / | / | /
CCn1c(-c2ccc(C(C)(C)C)cc2)n[nH]c1=S | 6.8* | 0.3 | 0.032 | 21 | 12 | 15 | ? | 0.03* | 0.036 | ? | 0.032* | ?
O=C(CCSCCc1ccccn1)Nc1ccc(Cc2ccncc2)cc1 | -3.4* | 0.29 | -0.93 | -13 | -4 | 14 | 0.0069 | 0.0044 | ? | 0.0073 | 0.018 | 0.011
O=C(Cn1cc(C(=O)C(F)(F)F)c2cc(Br)ccc21)N1CCOCC1 | -0.018 | -0.13 | -0.97 | 2 | 3 | / | / | / | / | / | / | /
Cc1cc[n+](-c2nc3ccccc3nc2C(=C=[N-])C#N)cc1 | -0.15 | 0.72 | / | -1 | -9 | -46 | / | / | / | / | / | /
CCCCNC(=O)[C@H](CSCc1ccccc1)N1Cc2ccccc2C1=O | -2.6* | 0.27 | -2 | -7 | 0 | -67 | ? | 0.0055 | 0.032 | 0.0078 | 0.017* | 0.01
Fc1cccc(Cl)c1CSc1nnc(CNc2ccccc2)o1 | -3.5* | -0.24 | 0.055 | 7 | -1 | / | 0.015 | 0.0029 | 0.026 | 0.0058* | 0.014* | ?
O=C(C(=O)N1CCN(c2ccc(F)cc2)CC1)N1CCCCC1 | 0.92 | 0.63 | -0.039 | -9 | -6 | / | / | / | / | / | / | /
CC(NC(=O)COC(=O)CSCc1ccccc1)c1ccccc1 (stereo not given) | 1.3 | 0.04 | -0.048 | -8 | 1 | / | / | / | / | / | / | /
CSC(=S)N/N=C/c1ccc(Br)cc1 | 68* | -0.39 | 2 | 68* | 7 | 25 | 0.026* | 0.088* | 0.048* | 0.037* | 0.046* | 0.038*
C/C(=N\NC(=S)NCc1ccccc1)c1ccccc1 | 7.8* | -0.06 | -1 | 62* | -7 | 13 | 0.01 | 0.043* | 0.031 | 0.015* | 0.07* | 0.011
CCOC(=O)c1ccc(NC(=O)N2CCN(C3CCCCC3)CC2)cc1 | -0.64 | -0.79 | -0.2 | -4 | 8 | 19 | / | / | / | / | / | /
COC(=NC(C)C)NC(C)C | 0.28 | / | 0.058 | / | / | / | / | / | / | / | / | /
NC(=O)c1ccc[n+](CCC[n+]2cccc(C(N)=O)c2)c1 | 0.13 | -0.84 | -0.51 | 9 | -10 | / | / | / | / | / | / | /
CCn1cc(C2=NOC(C(=O)Nc3cc(C)nn3-c3ccccc3)C2)c(C)n1 (stereo not given) | 4.6* | -0.08 | -0.67 | 10 | -8 | 12 | 0.011 | ? | 0.034 | 0.0082 | 0.022 | 0.011
O=C(Nc1ccc(N2CCCC2)c(Cl)c1)c1ccc(Br)o1 | -0.23 | -1.4 | / | 17 | 8 | -6 | / | / | / | / | / | /
CCOC(=O)N1CCN(C(=S)NC(=O)c2ccc(Br)cc2)CC1 | 17* | -0.51 | 0.66 | 17 | -2 | / | 0.023* | 0.059* | 0.035 | ? | 0.025 | 0.013*
SMILES | KCC2 mod | Ins promoter up | ROMK mod | WT yeast gro inh | Lmaj promast | INS promoter inh | KCC2 sec1 | KCC2 bumet counter | KCC2 sec2 | HEK counter1 | KCC2 retest ouab | HEK293 Tl flux2
O=C(CSc1ccc(-c2cccs2)nn1)Nc1ccccc1 | -3.2 | -0.31 | -0.32 | 7 | 0 | -25 | / | / | / | / | / | /
CCOc1ccc2c(c1)c(N=NC(N)=S)c(O)n2C | 8.2* | -1.1 | -0.072 | / | / | / | ? | 0.035* | 0.039 | 0.015* | 0.027 | 0.012*
O=C(CS(=O)(=O)c1c[nH]c2ccccc12)N1CCc2ccccc21 | -1.3 | 0.11 | / | -3 | 4 | / | / | / | / | / | / | /
O=C1CN(c2nc(-c3cccs3)nc3sc4c(c23)CCCC4)CCN1 | 16* | -0.74 | 1.3 | 33 | 76* | / | 0.0075 | 0.0098* | 0.03 | 0.01* | ? | 0.01
CCC(=O)NCCNc1ccc([N+](=O)[O-])cn1 | 1.4 | -0.14 | / | 4 | -5 | 60 | / | / | / | / | / | /
O=C(Cn1cnc2c(nnn2Cc2ccccc2)c1=O)N1CCCc2ccccc21 | -4.5* | 0.3 | / | 2 | -8 | / | 0.0067 | 0.0051 | 0.022* | 0.008 | ? | 0.011
COC(=O)C1=C(N)Oc2cc(C)n(Cc3ccco3)c(=O)c2C1c1cccc(Cl)c1 (stereo not given) | / | -0.1 | -0.12 | 14 | 41 | -36 | / | / | / | / | / | /
